The supplement of paper PMC10849652
Targets with a hit are over-represented here; the source holds about 7,900 in all. About 0.6% of all pairs of compound and target were hits.

Tests used:
Assay in all cases: log2 fold change, soluble protein after heating vs DMSO (PISA); higher = thermal stabilisation; K562 cells, 10 uM, 30 min; active = over 0.2 and 3.5 SD of the protein, either way, in both replicates (recomputed)
erlotinib = compound: C#Cc1cccc(Nc2ncnc3cc(OCCOC)c(OCCOC)cc23)c1 [erlotinib]
In short: (§1)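 Values are thermal stability changes relative to control samples and are taken from duplicates. They are stated as log2 fold changes. Before quantification by TMTpro 16plex LC-MS/MS with equalised channel sums, K562 cells at 2×10^6 cells/mL were treated with 10 μM compound for 30 min, heated in aliquots for 3 min across 48°C-58°C, pooled, extracted in PBS with 0.5% NP-40 at 4°C, and centrifuged at 21,000xg for 90 min to give the soluble supernatant.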

[1] = compound: C/C(=N\NC(=O)C1=CC(=CC=C1)S(=O)(=O)N2CCOCC2)/C3=C(C=CC(=C3)Cl)O
In short: as §1

[2] = compound: C1=CC(=C(C=C1Cl)C2=NC3=NC=CN=C3C(=N2)NC4=CC=NC=C4)F
In short: as §1

[3] = compound: C1=CC(=CC=C1C2=NC3=C(N2)C=C(C=C3)C(=O)N)OC4=CC=C(C=C4)Cl
In short: as §1

[4] = compound: C1=CC2=C(C=CC(=C2)/C=C\3/C(=O)NC(=NCC4=CC=CS4)S3)N=C1
In short: as §1

[5] = compound: C1=CC2=NC=CN=C2C=C1/C=C/3\C(=O)NC(=O)S3
In short: as §1

[6] = compound: C1=CC=C(C=C1)C2=NC(=C(N2)C3=CC=NC=C3)C4=CC(=C(C=C4)Cl)O
In short: as §1

[7] = compound: C1=CC=C2C(=C1)C3=NNC4=CC=CC(=C43)C2=O
In short: as §1

[8] = compound: C1CCN(C1)C(=O)NC2=CC=CC(=C2)NC3=NC=C(C(=N3)NCCC4=CN=CN4)Br
In short: as §1

[9] = compound: C1CN(CCC1(CC2=CC=C(C=C2)Cl)N)C3=NC=NC4=C3C=CN4
In short: as §1

Measured: log2 fold change

TMEM223 (UniProt A0PJW6)
inactive: erlotinib 0.005 | [1] 0.052 | [2] -0.018 | [3] 0.002 | [4] -0.009 | [5] 0.013 | [6] -0.007 | [7] 0.01 | [8] 0.007 | [9] -0.038

USP9X (UniProt Q93008)
inactive: erlotinib 0.012 | [1] 0.06 | [2] -0.012 | [3] -0.029 | [4] 0.026 | [5] 0.008 | [6] 0.013 | [7] -0.033 | [8] 0.002 | [9] -0.002

VPS50 (UniProt Q96JG6)
inactive: erlotinib 0.008 | [1] 0.094 | [2] -0.003 | [3] -0.017 | [4] 0.088 | [5] 0.025 | [6] 0.023 | [7] -0.019 | [8] -0.022 | [9] -0.021

TNFRSF8 (UniProt P28908)
inactive: erlotinib 0.009 | [1] 0.017 | [2] -0.015 | [3] 0.006 | [4] -0.109 | [5] 0.024 | [6] -0.062 | [7] -0.061 | [8] -0.046 | [9] 0.05

WBP4 (UniProt O75554)
inactive: erlotinib 0 | [1] -0.07 | [2] 0.04 | [3] 0.009 | [4] -0.082 | [5] 0.031 | [6] -0.059 | [7] -0.055 | [8] 0.031 | [9] 0.036

VPS51 (UniProt Q9UID3)
inactive: erlotinib -0.003 | [1] 0.123 | [2] -0.02 | [3] -0.01 | [4] -0.002 | [5] 0.035 | [6] -0.014 | [7] -0.016 | [8] -0.029 | [9] -0.02

UTP14A (UniProt Q9BVJ6)
inactive: erlotinib -0.142 | [1] -0.15 | [2] -0.301 | [3] 0.06 | [4] -0.075 | [5] -0.005 | [6] -0.06 | [7] -0.045 | [8] 0.006 | [9] -0.155

WDR18 (UniProt Q9BV38)
Sequence of UniProt Q9BV38 (Q9BV38 whole entry, looked up): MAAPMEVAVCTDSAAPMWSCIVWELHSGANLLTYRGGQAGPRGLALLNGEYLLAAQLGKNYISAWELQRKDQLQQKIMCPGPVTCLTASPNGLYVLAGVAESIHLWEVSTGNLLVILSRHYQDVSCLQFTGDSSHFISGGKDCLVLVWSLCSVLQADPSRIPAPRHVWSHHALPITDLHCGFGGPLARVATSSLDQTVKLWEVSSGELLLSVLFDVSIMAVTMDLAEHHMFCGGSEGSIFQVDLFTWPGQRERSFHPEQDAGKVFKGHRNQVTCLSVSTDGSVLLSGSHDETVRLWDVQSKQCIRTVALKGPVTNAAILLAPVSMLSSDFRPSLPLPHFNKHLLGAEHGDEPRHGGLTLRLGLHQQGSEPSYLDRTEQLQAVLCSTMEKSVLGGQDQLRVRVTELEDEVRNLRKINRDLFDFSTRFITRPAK
inactive: erlotinib 0.058 | [1] 0.039 | [2] 0.024 | [3] -0.015 | [4] -0.111 | [5] 0.031 | [6] -0.045 | [7] 0.011 | [8] -0.035 | [9] 0.065

TNPO1 (UniProt Q92973)
inactive: erlotinib -0.032 | [1] 0.08 | [2] 0.038 | [3] 0.011 | [4] -0.006 | [5] 0.016 | [6] 0.008 | [7] -0.027 | [8] -0.001 | [9] 0

WEE1 (UniProt P30291)
inactive: erlotinib 0.029 | [1] -0.06 | [2] -0.081 | [3] 0.047 | [4] -0.206 | [5] 0.249 | [6] -0.177 | [7] 0.037 | [8] -0.085 | [9] -0.239

TMTC3 (UniProt Q6ZXV5)
Sequence of UniProt Q6ZXV5 (Q6ZXV5 whole entry, looked up): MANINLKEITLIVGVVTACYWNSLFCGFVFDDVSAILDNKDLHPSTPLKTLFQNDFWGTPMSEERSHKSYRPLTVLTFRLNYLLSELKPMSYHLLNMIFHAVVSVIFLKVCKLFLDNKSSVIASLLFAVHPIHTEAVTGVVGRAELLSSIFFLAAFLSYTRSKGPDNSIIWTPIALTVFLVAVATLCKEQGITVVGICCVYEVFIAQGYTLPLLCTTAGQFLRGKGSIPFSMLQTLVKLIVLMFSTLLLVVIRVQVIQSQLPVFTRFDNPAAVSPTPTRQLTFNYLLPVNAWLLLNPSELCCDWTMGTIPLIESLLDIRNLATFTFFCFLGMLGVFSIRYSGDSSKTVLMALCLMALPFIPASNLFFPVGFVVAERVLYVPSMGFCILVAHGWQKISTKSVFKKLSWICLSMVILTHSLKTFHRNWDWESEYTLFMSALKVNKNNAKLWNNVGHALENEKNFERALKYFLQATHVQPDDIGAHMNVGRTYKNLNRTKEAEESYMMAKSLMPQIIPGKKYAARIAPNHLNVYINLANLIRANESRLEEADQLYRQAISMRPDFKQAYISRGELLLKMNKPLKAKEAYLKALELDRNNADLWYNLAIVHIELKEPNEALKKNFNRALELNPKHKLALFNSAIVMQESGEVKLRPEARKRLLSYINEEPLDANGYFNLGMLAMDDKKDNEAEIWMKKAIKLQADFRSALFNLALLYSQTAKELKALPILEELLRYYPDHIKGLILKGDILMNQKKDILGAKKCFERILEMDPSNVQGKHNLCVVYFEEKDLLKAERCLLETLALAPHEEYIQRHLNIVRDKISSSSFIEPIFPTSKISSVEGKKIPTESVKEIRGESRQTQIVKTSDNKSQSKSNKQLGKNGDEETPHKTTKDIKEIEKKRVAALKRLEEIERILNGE
inactive: erlotinib 0 | [1] 0 | [2] 0.007 | [3] 0.023 | [4] 0.042 | [5] 0.002 | [6] 0.001 | [7] -0.001 | [8] -0.064 | [9] -0.014

VPS39 (UniProt Q96JC1)
inactive: erlotinib -0.006 | [1] 0.08 | [2] -0.005 | [3] 0.022 | [4] 0 | [5] 0.023 | [6] -0.014 | [7] -0.046 | [8] 0.01 | [9] 0.054

TMEM70 (UniProt Q9BUB7)
inactive: erlotinib -0.286 | [1] 0.03 | [2] 0.023 | [3] 0.257 | [4] 0.008 | [5] -0.09 | [6] -0.063 | [7] -0.039 | [8] -0.007 | [9] 0.053

VPS11 (UniProt Q9H270)
inactive: erlotinib -0.041 | [1] 0.099 | [2] 0.015 | [3] 0.005 | [4] 0.058 | [5] 0.068 | [6] 0.03 | [7] -0.011 | [8] 0.002 | [9] 0.027

WRB (UniProt O00258)
inactive: erlotinib -0.02 | [1] 0.012 | [2] 0.032 | [3] 0.019 | [4] -0.003 | [5] 0.069 | [6] 0.019 | [7] -0.042 | [8] 0.027 | [9] -0.011

USP48 isoform 8 (UniProt Q86UV5)
inactive: erlotinib 0.114 | [1] 0.186 | [2] 0.14 | [3] -0.033 | [4] 0.028 | [5] -0.013 | [6] 0.049 | [7] -0.049 | [8] -0.103 | [9] -0.029

TSC2 (UniProt P49815)
Sequence of UniProt P49815 (P49815 whole entry, looked up): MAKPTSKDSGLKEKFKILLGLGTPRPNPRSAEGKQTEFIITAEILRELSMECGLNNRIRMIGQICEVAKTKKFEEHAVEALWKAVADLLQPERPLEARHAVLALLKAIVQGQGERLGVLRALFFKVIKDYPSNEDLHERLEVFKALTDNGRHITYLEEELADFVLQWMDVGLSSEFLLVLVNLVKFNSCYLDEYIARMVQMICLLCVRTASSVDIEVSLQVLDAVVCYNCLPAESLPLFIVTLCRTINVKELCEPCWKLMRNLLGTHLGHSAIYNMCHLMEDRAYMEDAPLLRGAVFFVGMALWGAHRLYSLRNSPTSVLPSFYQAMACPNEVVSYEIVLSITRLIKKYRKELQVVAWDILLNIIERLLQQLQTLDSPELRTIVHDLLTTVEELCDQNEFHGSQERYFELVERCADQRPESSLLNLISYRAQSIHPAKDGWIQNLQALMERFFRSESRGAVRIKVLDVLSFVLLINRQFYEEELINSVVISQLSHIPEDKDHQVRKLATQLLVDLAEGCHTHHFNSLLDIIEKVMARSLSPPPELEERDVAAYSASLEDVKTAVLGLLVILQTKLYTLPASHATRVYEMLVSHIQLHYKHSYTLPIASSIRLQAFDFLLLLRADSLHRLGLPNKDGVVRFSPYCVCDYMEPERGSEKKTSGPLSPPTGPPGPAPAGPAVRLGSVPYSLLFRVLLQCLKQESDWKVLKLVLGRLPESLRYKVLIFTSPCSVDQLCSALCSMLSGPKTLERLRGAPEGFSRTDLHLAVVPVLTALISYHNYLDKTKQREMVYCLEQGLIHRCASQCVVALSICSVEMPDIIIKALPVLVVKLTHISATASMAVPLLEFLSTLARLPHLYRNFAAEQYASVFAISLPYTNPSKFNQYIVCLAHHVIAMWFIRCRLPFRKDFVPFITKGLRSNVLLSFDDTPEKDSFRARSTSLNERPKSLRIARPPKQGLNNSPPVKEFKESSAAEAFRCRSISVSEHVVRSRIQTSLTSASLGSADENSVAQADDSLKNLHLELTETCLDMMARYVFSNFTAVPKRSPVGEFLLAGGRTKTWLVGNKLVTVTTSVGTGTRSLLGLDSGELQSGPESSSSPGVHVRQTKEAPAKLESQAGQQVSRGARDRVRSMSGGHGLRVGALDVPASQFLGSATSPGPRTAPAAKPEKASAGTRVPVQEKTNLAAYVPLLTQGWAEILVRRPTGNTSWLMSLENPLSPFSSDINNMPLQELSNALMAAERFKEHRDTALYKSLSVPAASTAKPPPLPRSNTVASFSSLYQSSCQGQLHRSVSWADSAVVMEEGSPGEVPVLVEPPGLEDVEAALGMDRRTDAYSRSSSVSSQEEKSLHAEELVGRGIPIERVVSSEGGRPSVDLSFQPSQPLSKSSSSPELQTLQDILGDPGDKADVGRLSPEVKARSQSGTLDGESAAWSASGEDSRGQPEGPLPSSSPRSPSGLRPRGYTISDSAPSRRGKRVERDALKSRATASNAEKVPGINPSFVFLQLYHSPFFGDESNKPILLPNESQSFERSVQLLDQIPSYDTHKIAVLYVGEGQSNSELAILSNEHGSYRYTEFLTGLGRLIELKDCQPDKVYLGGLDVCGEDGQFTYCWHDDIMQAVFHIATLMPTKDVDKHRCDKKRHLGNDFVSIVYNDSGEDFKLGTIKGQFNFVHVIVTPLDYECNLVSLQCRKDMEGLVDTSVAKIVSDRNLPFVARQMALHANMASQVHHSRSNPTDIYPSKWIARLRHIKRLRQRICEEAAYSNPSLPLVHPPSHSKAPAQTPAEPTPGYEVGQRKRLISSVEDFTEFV
inactive: erlotinib 0.276 | [1] -0.047 | [2] -0.104 | [3] -0.297 | [4] -0.025 | [5] -0.135 | [6] 0.06 | [7] 0.063 | [8] -0.001 | [9] 0.199

TRMT10C (UniProt Q7L0Y3)
Sequence of UniProt Q7L0Y3 (Q7L0Y3 whole entry, looked up): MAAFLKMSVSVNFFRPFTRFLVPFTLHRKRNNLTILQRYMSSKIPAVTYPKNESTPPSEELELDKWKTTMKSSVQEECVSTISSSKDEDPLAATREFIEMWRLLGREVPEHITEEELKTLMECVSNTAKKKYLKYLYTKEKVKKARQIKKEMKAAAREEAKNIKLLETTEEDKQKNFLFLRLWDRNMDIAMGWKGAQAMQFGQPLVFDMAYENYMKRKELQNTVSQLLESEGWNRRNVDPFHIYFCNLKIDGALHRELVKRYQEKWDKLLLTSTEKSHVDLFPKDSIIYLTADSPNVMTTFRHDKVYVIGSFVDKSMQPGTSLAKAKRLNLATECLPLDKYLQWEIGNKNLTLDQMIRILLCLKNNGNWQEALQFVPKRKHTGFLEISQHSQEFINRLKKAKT
inactive: erlotinib -0.015 | [1] 0.066 | [2] 0.09 | [3] 0.062 | [4] 0.009 | [5] -0.007 | [6] 0.036 | [7] 0.036 | [8] -0.008 | [9] 0.009

WDR62 isoform 4 (UniProt O43379)
inactive: erlotinib 0.046 | [1] 0.015 | [2] -0.118 | [3] 0.055 | [4] -0.016 | [5] 0.046 | [6] -0.05 | [7] -0.041 | [8] 0 | [9] 0.014

VRK1 (UniProt Q99986)
Sequence of UniProt Q99986 (Q99986 whole entry, looked up): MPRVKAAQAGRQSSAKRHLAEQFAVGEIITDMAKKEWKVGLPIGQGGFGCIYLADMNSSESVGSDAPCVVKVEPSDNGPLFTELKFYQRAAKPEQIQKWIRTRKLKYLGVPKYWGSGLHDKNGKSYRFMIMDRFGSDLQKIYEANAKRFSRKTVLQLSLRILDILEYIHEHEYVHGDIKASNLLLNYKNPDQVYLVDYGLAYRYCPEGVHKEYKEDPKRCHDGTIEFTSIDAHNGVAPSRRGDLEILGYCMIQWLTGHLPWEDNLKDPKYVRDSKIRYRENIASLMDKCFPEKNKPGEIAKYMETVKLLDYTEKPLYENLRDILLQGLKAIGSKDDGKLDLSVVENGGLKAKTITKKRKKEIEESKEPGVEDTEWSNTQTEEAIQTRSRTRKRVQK
inactive: erlotinib 0.087 | [1] -0.055 | [2] 0.119 | [3] -0.016 | [4] 0.038 | [5] -0.024 | [6] -0.039 | [7] 0.078 | [8] -0.044 | [9] -0.045

WDR47 (UniProt O94967)
inactive: erlotinib 0.038 | [1] 0.065 | [2] -0.014 | [3] -0.002 | [4] -0.002 | [5] 0.06 | [6] 0.047 | [7] 0 | [8] 0.013 | [9] 0.006

VTA1 (UniProt Q9NP79)
inactive: erlotinib -0.05 | [1] 0.124 | [2] 0.07 | [3] 0.018 | [4] -0.007 | [5] 0.025 | [6] -0.02 | [7] 0.029 | [8] 0.01 | [9] -0.024

WASH2P (UniProt Q6VEQ5)
Sequence of UniProt Q6VEQ5 (Q6VEQ5 whole entry, looked up): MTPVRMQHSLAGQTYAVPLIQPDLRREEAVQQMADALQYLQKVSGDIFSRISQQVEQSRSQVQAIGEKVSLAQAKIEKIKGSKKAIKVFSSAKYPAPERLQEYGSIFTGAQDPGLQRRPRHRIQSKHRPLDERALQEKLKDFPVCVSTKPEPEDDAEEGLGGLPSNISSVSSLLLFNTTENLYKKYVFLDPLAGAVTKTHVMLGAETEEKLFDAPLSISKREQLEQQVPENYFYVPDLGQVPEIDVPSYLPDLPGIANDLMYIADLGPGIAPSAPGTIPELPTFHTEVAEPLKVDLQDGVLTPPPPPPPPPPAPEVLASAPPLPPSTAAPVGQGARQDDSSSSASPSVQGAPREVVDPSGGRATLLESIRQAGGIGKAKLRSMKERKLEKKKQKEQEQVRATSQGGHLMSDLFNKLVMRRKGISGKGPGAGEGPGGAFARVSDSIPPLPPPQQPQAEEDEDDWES
inactive: erlotinib 0.005 | [1] -0.02 | [2] -0.084 | [3] 0.003 | [4] 0.041 | [5] 0.038 | [6] 0.014 | [7] 0.011 | [8] 0.117 | [9] 0.013

TPP1 (UniProt O14773)
Sequence of UniProt O14773 (O14773 whole entry, looked up): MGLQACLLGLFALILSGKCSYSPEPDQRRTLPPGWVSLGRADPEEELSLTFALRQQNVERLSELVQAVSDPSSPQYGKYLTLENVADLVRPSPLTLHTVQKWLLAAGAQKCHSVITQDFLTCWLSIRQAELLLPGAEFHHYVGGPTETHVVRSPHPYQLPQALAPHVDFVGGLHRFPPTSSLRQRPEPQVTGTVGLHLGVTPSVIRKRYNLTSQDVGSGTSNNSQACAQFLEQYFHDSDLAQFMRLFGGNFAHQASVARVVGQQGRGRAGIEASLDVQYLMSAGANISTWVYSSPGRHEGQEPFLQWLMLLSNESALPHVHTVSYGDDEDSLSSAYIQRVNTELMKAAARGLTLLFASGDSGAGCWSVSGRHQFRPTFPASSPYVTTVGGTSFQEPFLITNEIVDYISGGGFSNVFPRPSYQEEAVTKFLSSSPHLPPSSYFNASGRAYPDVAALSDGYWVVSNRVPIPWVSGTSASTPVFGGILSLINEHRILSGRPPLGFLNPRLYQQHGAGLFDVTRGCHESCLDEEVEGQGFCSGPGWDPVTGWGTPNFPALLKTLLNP
inactive: erlotinib 0.013 | [1] 0.009 | [2] 0.059 | [3] -0.015 | [4] -0.007 | [5] 0.024 | [6] 0.034 | [7] -0.014 | [8] -0.012 | [9] -0.017

WDHD1 (UniProt O75717)
inactive: erlotinib 0.007 | [1] 0.173 | [2] 0.093 | [3] -0.002 | [4] 0.026 | [5] 0.038 | [6] -0.02 | [7] -0.028 | [8] -0.031 | [9] -0.013

TXN2 (UniProt Q99757)
inactive: erlotinib -0.035 | [1] -0.022 | [2] 0.093 | [3] -0.032 | [4] 0.086 | [5] 0.098 | [6] -0.02 | [7] 0.029 | [8] 0.029 | [9] 0.005

TXNIP (UniProt Q9H3M7)
inactive: erlotinib 0.013 | [1] 0.017 | [2] 0.082 | [3] 0.025 | [4] 0.108 | [5] 0.124 | [6] 0.141 | [7] 0.034 | [8] 0.137 | [9] 0.041

VWA8 (UniProt A3KMH1)
inactive: erlotinib 0.077 | [1] 0.037 | [2] 0.017 | [3] -0.036 | [4] 0.108 | [5] 0.008 | [6] 0.017 | [7] 0.069 | [8] -0.009 | [9] 0.042

VTI1B (UniProt Q9UEU0)
inactive: erlotinib 0.011 | [1] -0.008 | [2] -0.023 | [3] -0.02 | [4] 0 | [5] 0.03 | [6] -0.055 | [7] -0.036 | [8] 0.022 | [9] 0.046

TTI2 (UniProt Q6NXR4)
inactive: erlotinib 0 | [1] 0.053 | [2] 0.003 | [3] -0.035 | [4] 0.029 | [5] -0.036 | [6] -0.095 | [7] 0.046 | [8] 0.008 | [9] -0.028
